# The list is not random: actives were taken first. Their share in the collection is about 4%.
# HIF-2a inh – HIF-2a reporter inhibitors, primary screen, luminescence, 786-0 RCC cells. 786-0 RCC cells HIF-2a reporter, luciferase luminescence, overnight. inhibition, % at 18.8 µM. hit rate 0.72% among 360,000. AID 624352, 2012;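 active = inhibition of the luminescence signal of 40% or more relative to plate controls, in a single-dose primary screen at 18.75 µM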
# CF NFkB inh – inhibitors of PAF-induced NF-kB signaling, primary screen, cell-based, GFP fluorescence, uHTS. KKLEB NF-kB-GFP reporter, GFP fluorescence overnight. hit rate 0.86% among 360,000. AID 588850, 2011. inhibition, % at 5 µM;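 active = at least 50% inhibition at 5 µM, scaled per plate between neutral and stimulator controls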;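 note: PAF is a Pseudomonas aeruginosa culture filtrate used as stimulus; plate controls were PAF-stimulated DMSO wells for no effect and unstimulated DMSO wells for full effect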
# TWEAK-Fn14 inh – inhibitors of TWEAK-Fn14 signaling, primary screen, luciferase reporter cells, uHTS; TWEAK-stimulated Fn14 reporter cells, luciferase luminescence, 8 h; AID 1159606, 2016; hit rate 2% among 360,000; inhibition, % at 10 µM; in the data active = inhibition above about 50%
# TROY signal inh – inhibitors of TROY-driven NF-kB signaling, primary screen, Q293 LMP1-TROYcd cells, NF-kB luciferase, uHTS | Q293 LMP1-TROYcd NF-kB luciferase reporter, 4 h | inhibition, % at 10 µM | hit rate 0.98% among 360,000;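 active = compounds whose plate-normalised and pattern-corrected inhibition of the luciferase reporter signal at the single screening dose is 50% or more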
# KKLEB cytotox – cytotoxicity in KKLEB CF airway cells, primary screen, cytotoxicity control for CF NF-kB inhibitor project, cell-based, uHTS, fluorescence assay plates. activity change (cytotoxicity), % at 5 µM. hit rate 0.36% among 360,000. KKLEB CF airway cells viability, ATPlite luminescence, overnight; active compounds read low; cells stimulated with P. aeruginosa culture filtrate;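 active = corrected activity change at or below -50% at 5 µM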
# Peg3 promoter – Peg3 promoter-driven luciferase inhibitors, primary screen, cell-based, HeLa, luciferase luminescence; HeLa PEG-Prom luciferase reporter, overnight; inhibition, % at 20 µM; AID 588405, 2011; hit rate 1.7% among 360,000;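 active = inhibition of at least 50% at 20 µM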
# The depositor's hits bear a star; . = not tested or not shown; ! = a repeat was not active.
SMILES,HIF-2a inh,CF NFkB inh,TWEAK-Fn14 inh,TROY signal inh,KKLEB cytotox,Peg3 promoter
CCN(CC)C(=O)CSc1ncnc2c1nnn2-c1ccc(F)cc1,-0.9,12.8,25.6,-1.9,4.6,-0.7
CCN(CC)S(=O)(=O)c1ccc(C(=O)N2CCN(c3ncccn3)CC2)cc1,10.7,3.1,7.6,0.5,-9.9,18.5
COc1ccc(C(O)c2nc(-c3cncnc3)cs2)cc1 (stereo not given),12.5,-20.3,8.1,-15.3,-7.1,-11.2
Cc1ccc2nc(-c3cc(-c4ccccc4)no3)cn2c1,-31.5,-4.2,78.7*,40.9,-5.5,11.2
CCc1ccc(N=C2NC(=O)/C(=C/c3cc(OC)c(O)c(OC)c3)S2)cc1,16.1,-2.0,18.7,19.9,1.9,24.1
NC1=NC[C@H](Cc2ccccc2)N1CCCCC1CCCCC1,7.9,3.7,5.0,22.1,7.8,70.7*
CCOC(=O)N1CCN(C(=O)CSc2ccc3nnc(CCNC(=O)c4ccccc4)n3n2)CC1,10.2,-4.6,0.0,-15.8,4.5,16.7
N#CC(C#N)=NNc1ccc([N+](=O)[O-])cc1,-7.7,56.7*,21.3,56.4*,-26.1,-41.0
Cc1sc(NC(=O)c2cccc([N+](=O)[O-])c2)c(C(N)=O)c1-c1ccc(C(C)(C)C)cc1,2.3,23.4,64.0*,69.1*,-7.9,-21.5
CCOC(=O)c1c(OCC)[nH]c2c1cc(O)c1ccccc12,-19.4,85.3*,10.0,-6.9,-22.2,-15.6
Cc1nc(-c2ccc(C(=O)Nc3ccccc3F)cc2)cs1,15.5,-32.5,90.1*,65.8*,-14.6,35.4
Cc1cc(C)nc(Nc2nc(C(N)Cc3ccc(C(F)(F)F)cc3)cs2)n1 (stereo not given),13.2,-5.2,-110.4,-4.3,-2.3,102.3*
CC1CCN(C(=O)CS(=O)(=O)Cc2ccccc2)CC1,-112.6,5.7,7.6,-33.3,10.9,-114.8
CN1CCN(CCCNC(=O)c2ccc(CS(=O)(=O)c3ccc(Br)cc3)o2)CC1,0.3,-12.0,-17.9,-14.1,0.9,0.1
O=C1NC2c3c(Cl)sc(Cl)c3C(=O)C2O1 (stereo not given),32.2,3.4,19.1,-10.6,-1.5,68.1*
CCOc1ccc(C(C(=O)NCC2CCCO2)N(C(=O)c2snc(C(N)=O)c2N)c2cccc(F)c2)cc1 (stereo not given),22.3,-3.2,1.6,4.0,4.6,22.2
CCOc1ccccc1/C=C/c1onc(C)c1S(=O)(=O)N1CCC(C(=O)N(CC)CC)CC1,11.8,-8.0,-7.7,2.4,-4.3,19.3
Cn1nnnc1Sc1c(Cl)cccc1[N+](=O)[O-],17.2,18.1,2.5,6.4,9.3,-2.4
COc1ccc2nc(Nc3sc4c(c3C(N)=O)CCCC4)sc2c1,-149.6,-6.5,42.1,57.8*,-0.8,-127.7
O=C(O)Cc1c[nH]c2ccc(O)cc12,7.8,1.6,5.3,13.8,31.6,6.2
O=c1c2ccccc2nc(/C=C/c2cc(Br)ccc2O)n1CCCO,35.8,27.3,68.6*,11.8,-15.1,45.5
O=C(CS(=O)(=O)c1ccccc1)N1CCc2ccccc21,-157.5,0.4,0.2,-29.0,-8.0,-197.2
O=c1c2ccc(Cl)cc2[nH]c(=S)n1CCC1=CCCCC1,-50.1,-4.4,-9.7,-13.1,5.3,-65.9
CCOC(=O)c1ccc(NC(=O)C2CC(=O)N=C(N)S2)cc1 (stereo not given),-61.3,16.8,2.9,19.0,6.6,-37.4
O=C(CC1Nc2ccccc2NC1=O)Nc1ccc2c(c1)OCO2 (stereo not given),-198.5,-10.2,-4.0,-70.6,5.1,-53.8
SMILES,HIF-2a inh,CF NFkB inh,TWEAK-Fn14 inh,TROY signal inh,KKLEB cytotox,Peg3 promoter
CCn1c(NCc2cccc(OC)c2OC)nc2ccccc21,-119.8,-0.5,59.6*,-52.4,-6.5,-73.6
CS(=O)(=O)N(CC(=O)N1CCN(c2cccc(Cl)c2)CC1)C1CCCCC1,2.4,15.0,66.8*,17.7,-15.4,14.0
O=C1[C@H]2[C@@H](c3ccccc3)N[C@]3(CCCN(Cc4ccc(C(F)(F)F)cc4)C3=O)[C@H]2C(=O)N1Cc1ccccc1,-10.1,-2.5,33.5,11.3,-0.7,36.9
Cc1ccc(C(=O)Nc2ccc3cn[nH]c3c2)cc1S(=O)(=O)N1CCOCC1,-156.8,10.3,0.3,-27.5,3.3,-65.3
Cc1cc(OCC(O)CNC(C)c2ccccc2)ccc1C(C)C (stereo not given),8.7,5.8,0.0,-19.2,5.5,106.8*
O=C(/C=C/c1cccc([N+](=O)[O-])c1)c1cccs1,-3.2,44.4,4.2,19.9,-0.8,98.7*
C=CCSc1nsc(NC(=O)Nc2ccc(F)cc2)n1,-187.1,44.2,52.2*,30.7,-38.2,-71.5
CC(C)Cc1ccc(C(C)CC2=CCC(CN(C)C)C2=O)cc1 (stereo not given),-9.1,-8.6,14.6,0.5,1.7,100.5*
Cc1ccc([C@H]2C[C@@H](n3cc(COC(=O)c4ccccc4)nn3)[C@H](O)CN2Cc2cccs2)cc1,-0.7,11.7,31.5,7.8,-9.4,36.5
O=C(CCl)c1ccc2c(c1)CCN2C(=O)C1CCCCC1,-19.2,-8.5,-14.7,53.3*,-3.9,104.9*
Cc1c(CCOC(=O)C23CC4CC(CC(C4)C2)C3)sc[n+]1CC#N,1.3,76.0*,25.5,10.5,-63.3*,51.1*
Cc1ccc(-c2nnc(CSc3nc(C(C)C)nc4sc(C)c(C)c34)o2)cc1,8.1,-1.8,82.7*,.,-1.4,18.9
COc1ccc(C(=O)Nc2c(-c3ccccc3)nc3ccccn23)c(OC)c1,20.3,3.6,56.0*,12.3,0.0,16.2
CC(C)Cc1nc2oc3c(NCC(C)O)ncnc3c2c2c1CCCC2 (stereo not given),9.1,31.3,1.8,3.3,-35.3,14.3
CCN1CCN(Cc2ccc(NC(=O)c3cc(NC(=O)c4cc(C)on4)cc(OC)c3)cc2C(F)(F)F)CC1,-28.2,15.5,0.2,2.3,4.9,57.4*!
COc1ccc(C(CC(=O)c2ccc(C)cc2)Sc2ccccc2N)cc1 (stereo not given),-150.4,3.2,70.0*,11.2,-16.5,-189.1
CCOC(=O)c1cc2sccc2n1CC(=O)N1c2ccccc2CC1C (stereo not given),13.7,2.1,-9.8,3.0,5.5,72.0*
Cc1cccc(/N=C/c2c(O)[nH]c3ccccc23)n1,-309.9,-6.5,0.9,-49.5,-2.0,-224.8
COc1ccccc1C(=O)Nc1c(-c2ccccc2)nc2ccccn12,-2.7,-7.4,16.9,-5.7,6.7,-1.9

# Screening results from PubChem.
